SMILES strings stand for the structures. This is part of a sample that, as a whole, favours compounds with a hit. Of some 83,000 tested, about 20% had one in any assay.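 How to read the values: 0–100, growth inhibition (40 = 60% inhibited); 0, no net growth; -100 to 0, cell death (-40 = 40% of starting cells died; -100 = all dead).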 A number with no mark means an inactive call. Active and inactive are the calls of the source. Rule for the calls: active = growth percent below 10; inactive = the rest.

The text below walks through data of PubChem BioAssay (NCI).

Common to all, as to experiment: NCI-60 one-dose screen, 48 h (100 = growth as untreated, 0 = no growth, -100 = all killed)
Common to all, as to conditions: 10 µM unless noted

Experiment [1] concerns T-47D breast.
Experiment [2] concerns BT-549 breast.
The subject of experiment [3] is MDA-MB-435 melanoma.
Experiment [4] relates to SW-620 colon.
Experiment [5] concerns MCF7 breast.
Experiment [6] relates to HCT-116 colon.
The subject of experiment [7] is HCC-2998 colon.
The subject of experiment [8] is KM12 colon.

Take `Cc1c(O)cc(-c2cnc(N/N=C/c3ccccc3)s2)c(O)c1C`: the growth in experiment [1] was 29.7%; in experiment [2], 72.8%; in experiment [3], 95.5%; in experiment [4] it was 113%; in experiment [5], 72.3%; in experiment [6], 96.2%. In addition, the growth in experiment [7] is 131%; in experiment [8], 90.7%.

Consider `OC1CSSC1Cn1cnc2c(Nc3ccc(OCc4cccc(F)c4)c(Cl)c3)ncnc21` (stereo not given), for which the growth is 19.8% in experiment [1]; 52.9% in experiment [2]; -77.1% (active) in experiment [3]; -20.3% (active) in experiment [4]; -60.1% (active) in experiment [5]; -33.1% (active) in experiment [6]. Besides, the values for the growth in experiment [7] and in experiment [8] were -81.7% (active) and -60.3% (active), respectively.

Consider `COC12C=C/C(=C(/C(=O)OCCSc3ccnn3C)C(=O)CCCCCCCCC3(OC)C=C/C(=C(/C(=O)OCCSc4ccnn4C)C(=O)CCCCCCCC1)O3)O2`, for which the growth in experiment [1] was 33.2%; in experiment [2], -22.7% (active); in experiment [3], -3.93% (active); in experiment [4], 18.5%; in experiment [5], 14.7%; in experiment [6], -38.5% (active). The growth is -86.1% (active) in experiment [7] and -57.6% (active) in experiment [8].

Take `Cc1cc(O)c(=O)cc2c1C[C@H]1CC(C)(C)/C=C/C[C@]3(C)Oc4cc(=O)c(O)cc(C)c4C[C@H]3C[C@H](O)[C@@]1(C)O2`: the growth in experiment [1] was 2.08% (active); in experiment [2], 1.38% (active); in experiment [3], 18.1%; in experiment [4] it was 13.8%; in experiment [5], 2.97% (active); in experiment [6], 8.37% (active). Moreover, the growth in experiment [7] was 32.4%; in experiment [8], 16.1%.

`O=S(=O)(Nc1ccc2ccccc2c1)c1ccc(-c2cnc(C3CC3)o2)cc1`: the growth in experiment [1] was 29.8%; in experiment [2], 62.6%; in experiment [3] it was -30.2% (active); in experiment [4] it was 24.3%; in experiment [5], 22.1%; in experiment [6], 25.4%. In addition, the growth in experiment [7] was 64.3%; in experiment [8], 24.7%.

Take `Cc1ccc(OCCOCCOCCOCCOCCOc2ccc(C)n(O)c2=S)c(=S)n1O`: the growth in experiment [1] is 15.1%; in experiment [2] it was 26%; in experiment [3], 32.6%; in experiment [4], 27.9%; in experiment [5], 11.5%; in experiment [6] it was 18%. In addition, the growth was -7.72% (active) in experiment [7] and 23% in experiment [8].

Regarding `C/C(=C(\c1ccc(OCCN2CCCCCC2)cc1)c1ccc(OC(=O)c2ccccc2)cc1)c1ccc(Cl)cc1`, the growth was 42.6% in experiment [1]; 68.5% in experiment [2]; 56% in experiment [3]; 25.8% in experiment [4]; 14.5% in experiment [5]; 17.9% in experiment [6]. Besides, the figures for the growth in experiment [7] and in experiment [8] were 60.7% and 32.1%, respectively.

On to `C[C@@H]1CN(c2cnc(C(=O)Nc3cc(F)cc4cccnc34)cn2)C[C@H](C)N1`, for which the growth was 30% in experiment [1]; 102% in experiment [2]; 97% in experiment [3]; 46.2% in experiment [4]; 9.07% (active) in experiment [5]; 13.1% in experiment [6]. Besides, the figures for the growth in experiment [7] and in experiment [8] were 91.7% and 83.4%, respectively.

On to `Cc1cc(=O)n(C(=S)Nc2ccc(Cl)cc2)c2cc(O)ccc12`, for which the growth in experiment [1] is 85.4%; in experiment [2], 119%; in experiment [3], 105%; in experiment [4], 110%; in experiment [5], 98.7%; in experiment [6], 96%. The growth in experiment [7] is 100%; in experiment [8], 102%.

In the case of `O=S(=O)(N=C1C(Cl)=C(Cl)C(=NS(=O)(=O)c2ccccc2)C(Cl)=C1Cl)c1ccccc1`, the growth was 88.9% in experiment [1]; 86.6% in experiment [2]; 101% in experiment [3]; 39.7% in experiment [4]; 53.8% in experiment [5]; 25.4% in experiment [6]. The growth in experiment [7] was 122%; in experiment [8], 96.2%.

Take `c1cc(OCCN2CCCCCC2)ccc1CNc1ccc2nc(CCC3CCCCC3)[nH]c2c1`: the growth is 31.6% in experiment [1]; 76.5% in experiment [2]; 40.6% in experiment [3]; 28.8% in experiment [4]; 5.67% (active) in experiment [5]; 22.9% in experiment [6]. Moreover, the figures for the growth in experiment [7] and in experiment [8] were -4.87% (active) and 65.6%, respectively.

`C=C1C(=O)O[C@H]2[C@H]1CC/C(CNC(=O)Cc1c[nH]c3ccccc13)=C\CC[C@@]1(C)O[C@@H]21`: the growth is -9.45% (active) in experiment [1]; 13.6% in experiment [2]; 7.96% (active) in experiment [3]; -20.4% (active) in experiment [4]; 17.8% in experiment [5]; -11.9% (active) in experiment [6]. Further, the results for the growth in experiment [7] and in experiment [8] were 60.4% and 47.5%, respectively.

For `C#COc1cccc(Nc2ncnc3cc(NC(=O)[C@H](C)Cl)ccc23)c1`, the growth in experiment [1] is 6.76% [6.25 µM] (active); in experiment [2] it was 9.94% [6.25 µM] (active); in experiment [3] it was -25.1% [6.25 µM] (active); in experiment [4], 14.5% [6.25 µM]; in experiment [5], 11.3% [6.25 µM]; in experiment [6], 7.41% [6.25 µM] (active). The growth in experiment [7] was 5.81% [6.25 µM] (active); in experiment [8], 17.8% [6.25 µM].

Turning to `C(=C(\C1=NCCN1)n1ccc2ccccc21)/c1ccccc1`, the growth in experiment [1] was 90.3%; in experiment [2], 107%; in experiment [3], 97.7%; in experiment [4] it was 89.8%; in experiment [5], 84.5%; in experiment [6], 94%. In addition, the growth is 103% in experiment [7] and 99.4% in experiment [8].

As for `Cc1cc(C)c2c(c1)N(C)c1ncnc(-n3c(C)nc4cc(C)ccc43)c1CC2C` (stereo not given), the growth in experiment [1] is 48.9%; in experiment [2], 59.2%; in experiment [3], 2.51% (active); in experiment [4], 19.6%; in experiment [5], 18.7%; in experiment [6], 17.4%. In addition, the growth in experiment [7] was 76.1%; in experiment [8], 38.7%.
